From PubChem BioAssay AID652115 (Broad Institute, 2013)
The campaign covered roughly 330,000 compounds. About 3,800 (1.2%) were called active. Cut-off read from the data, not from the text of the source: active = inhibition above about 15%; inconclusive = no clear call, values can overlap the other calls; inactive = below that. The entries come from a sample that favours actives as a whole.

molecular target: NAD-dependent protein deacylase sirtuin-5, mitochondrial (Homo sapiens) (UniProt Q9NXA8); assay: blockers of sirtuin-5 deacylase activity – biochemical, fluorescence imaging, single point, set 5, primary screen (AID 652115); settings: Purified SirT5, succinyl-peptide AMC, trypsin-coupled fluorescence; at 15 µM; stronger effect = higher value
Sequence (Q9NXA8 whole entry, looked up): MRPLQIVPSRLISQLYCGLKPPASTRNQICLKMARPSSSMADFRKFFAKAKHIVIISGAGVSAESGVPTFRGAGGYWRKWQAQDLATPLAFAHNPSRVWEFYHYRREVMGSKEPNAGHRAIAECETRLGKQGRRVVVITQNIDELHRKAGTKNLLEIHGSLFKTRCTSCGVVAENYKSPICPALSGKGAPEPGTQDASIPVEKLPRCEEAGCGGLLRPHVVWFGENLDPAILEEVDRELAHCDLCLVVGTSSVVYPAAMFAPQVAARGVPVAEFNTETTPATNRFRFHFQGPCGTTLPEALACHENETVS

SMILES | inhibition
O=C(COC(=O)Cc1ccccc1)Nc1ccc(F)cc1 | -1.48% (inactive)
CC(Cc1ccccc1)NC=O (stereo not given) | -0.859% (inactive)
COc1ccc(N2C(=O)/C(=C/c3ccco3)C(=O)NC2=S)cc1 | 44.4% (active)
COc1ccc(CN2C(=O)NC(=O)/C(=C\c3ccc(OC)c(OC)c3OC)C2=O)cc1 | -0.842% (inactive)
S=C(NCCc1ccccc1)N1Cc2cc(N3CCOCC3)ccc2-n2nncc2C1 | 0.564% (inactive)
COC(=O)C1=C(c2ccc(OCc3ccccc3)cc2)C[C@@H]2CC[C@H]1N2C(=O)NCc1cccc(F)c1 | -8.66% (inactive)
COc1cccc(N2C(=O)NC(=O)/C(=C\c3cn(C)c4ccccc34)C2=O)c1 | -7.3% (inactive)
CC(=O)Nc1ccc(C(=O)C(Cc2ccccc2)N(C)C)cc1 (stereo not given) | 18.6% (active)
COC(=O)[C@H]1[C@H](CO)[C@H]2Cn3c(cccc3=O)[C@H]2N1CC1CC1 | 0.308% (inactive)
O=C1NCN(c2ccccc2)C12CCN(C(c1cccs1)c1nnnn1C1CCCCC1)CC2 (stereo not given) | 3.05% (inactive)
